Experiment [1] deals with PTK6.
Experiment [2] relates to RIOK2.
The test system of experiment [3] is ROCK1.
Experiment [4] concerns ROCK2.
In experiment [5] the test system is RSK.
Experiment [6] has as its system RPS6KA5.
For experiment [7], the system named is RSK1.
For experiment [8], the system named is RPS6KA1.
Experiment [9] deals with RPS6KA3.
Experiment [10] concerns RSK2.
The subject of experiment [11] is RSK3.
Experiment [12] concerns RSK4.
Experiment [13] relates to SIK.
The test system of experiment [14] is SNARK.

Regarding `COc1cc(N2CCN(C)CC2)ccc1Nc1ncc2c(n1)N(C)c1ccccc1C(=O)N2` [XMD8-87], the Kinases covered result in [1] was “PTK6”. For `Cc1cc(NC(=O)c2cccc(NC(=O)/C=C/CN(C)C)c2)ccc1Nc1nccc(-c2cccnc2)n1` [JNK-IN-7], the Kinases covered result in experiment [2] is “RIOK2”. Still for that read-out and setting: the entry for `CCCc1cc(N2CCCN(C)CC2)nc2sc3c(N)ncnc3c12` [BI00604564] is “RIOK2”.

Take `CC1=C(C(=O)Nc2ccc3[nH]ncc3c2)C(c2ccc(Cl)c(Cl)c2)CC(=O)N1` (centres unmarked) [GSK299115A]: the Kinases covered entry in experiment [3] was “ROCK1”. On to `CCn1c(-c2nonc2N)nc2cncc(CNC3CCNCC3)c21` [SB-747651A], for which the results for the Kinases covered result in experiment [4] and in [5] were “ROCK2” and “RSK”, respectively. In the case of `CCn1c(-c2nonc2N)nc2cncc(C(=O)N3CC[C@H](N)C3)c21.Cl` [SB-772077-B], the Kinases covered entry in [4] was “ROCK2”; in experiment [6], “RPS6KA5”; in experiment [7], “RSK1”.

With `COc1cc(Nc2cnc(C#N)c(O[C@H](C)CN(C)C)n2)ncc1-c1cnn(C)c1` [CCT244747], the Kinases covered result in experiment [8] was “RPS6KA1”; in experiment [9], “RPS6KA3”. `CCCNC(=O)c1ccc(Nc2ncc(C(F)(F)F)c(Nc3ccccc3C(C)=O)n2)c(Br)c1` [BI00801818]: the Kinases covered entry is “RSK1” in experiment [7] and “RSK2” in [10].

As for `COc1ccc2[nH]c3c4[nH]c5ccc(OC)cc5c4c4c(c3c2c1)C(=O)NC4=O` [GW296115X], the Kinases covered entry in [11] is “RSK3”. As to `CC(C)N1CC(=O)N(C)c2cnc(Nc3cccc(S(=O)(=O)CCN4CCOCC4)c3)nc21` [BI00009348], the Kinases covered result in experiment [12] was “RSK4”. Turning to `CCn1cc(-c2ccnc3[nH]c(-c4cccc(CN(C)C)c4)cc23)c(-c2ccc(NC(=O)N(C)C)cc2)n1` [GSK1070916], the Kinases covered entry in experiment [13] is listed as “SIK”. Consider `COc1cc2c(cc1OC)C(=C(Nc1ccccc1)c1cccc(CN)c1)C(=O)N2` [BIBF0846CL], for which, in experiment [14], the Kinases covered result is listed as “SNARK”.

These data come from article PMC7826789 (International Journal of Molecular Sciences, 2021).
